Assay results: the supplement of paper PMC8699584
Structures can show the parent of a compound that is named as a salt. ± gives the standard deviation of the averaged measurements.

Columns and labels:
[1] = system: Molm13; experiment: cell viability relative to DMSO control (bortezomib = 0%); higher = less growth inhibition; conditions: 10 nM; 72 h
How it was run: (§1)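 Using 384-well plates, a set of 679 approved and investigational compounds was tested once at 10 nM against acute myeloid leukemia cells (1000 cells per well in 50 µL) over 72 h, with the whole screen done in duplicate. Viability readout relied on CellTiter-Glo luminescence measured on an EnVision reader. For each plate, linear regression mapped values between positive-control-treated cells at 0% and DMSO-treated cells at 100%.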

[2] = system: Mv4-11; experiment: as above; conditions: 10 nM; 72 h
How it was run: as §1

Row | Compound | cell viability [1] [%] | cell viability [2] [%]
1 | CC(=O)CC(c1ccccc1)c1c(O)c2ccccc2oc1=O (configuration not stated) [Warfarin] | 109 ± 8.2 | 103 ± 7
2 | CC(C)(C)c1ccc(S(=O)(=O)/C=C/C#N)cc1 | 108 ± 16 | 98.9 ± 4.4
3 | Cc1cncc2cccc(S(=O)(=O)N3CCCNC[C@@H]3C)c12 [(S)-H-1152 (hydrochloride)] | 100 ± 4.3 | 101 ± 3
4 | O.O.O.O.O=C([O-])CC(O)(CC(=O)[O-])C(=O)[O-].[Li+].[Li+].[Li+] [Lithium citrate tribasic tetrahydrate] | 109 ± 1.3 | 114 ± 1.7
5 | Cc1cn(-c2cc(NC(=O)c3ccc(C)c(Nc4nccc(-c5cccnc5)n4)c3)cc(C(F)(F)F)c2)cn1 [Nilotinib (AMN-107)] | 108 ± 9 | 112 ± 16
6 | O=[N+]([O-])c1ccc(-c2nc(-c3ccc(F)cc3)c(-c3ccncc3)[nH]2)cc1 | 99.9 ± 5.5 | 101 ± 5.5
7 | O=C1NC(=O)C(=Cc2ccc(-c3ccc(F)cc3)o2)S1 (stereo in doubt) | 106 ± 12 | 108 ± 13
8 | CCCCCCCCCCCCc1ccc(S(=O)(=O)Nc2nncs2)cc1 | 108 ± 3 | 100 ± 2
9 | O=c1ccc2ccccc2o1 [Coumarin] | 114 ± 8 | 114 ± 24
10 | CCOc1ccn(-c2ccc(F)cc2)c(=O)c1C(=O)Nc1ccc(Oc2ccnc(N)c2Cl)c(F)c1 | 102.7 ± 0.96 | 114 ± 7
11 | O=C(Nc1cccc(Cl)c1)Nc1ncc(CCNc2ncnc3ccsc23)s1 [SNS-314 Mesylate] | 64.7 ± 13 | 84.75 ± 0.26
12 | COc1ccc(CNC(=O)Nc2ncc([N+](=O)[O-])s2)cc1 | 107 ± 7.3 | 114 ± 15
13 | Cc1cc(CN2CCN(c3c(Br)cnc4nc(-c5ccc(N6CCN(C)CC6)cc5)[nH]c34)CC2)no1 | 85.6 ± 1.8 | 95.3 ± 3.4
14 | N=C(N)NC(=N)NCCc1ccccc1 [Phenformin hydrochloride] | 91.3 ± 30 | 107 ± 19
15 | Cc1cccc(/C=N/Nc2cc(N3CCOCC3)n3nc(-c4ccncc4)cc3n2)c1 | 95.5 ± 11 | 122 ± 4.4
16 | C=CC(=O)Nc1cccc(Nc2nc(Nc3ccc(N4CCN(C(C)=O)CC4)cc3OC)ncc2C(F)(F)F)c1 [Rociletinib (CO-1686, AVL-301)] | 108 ± 10 | 110 ± 1.6

Row | Compound | cell viability [1] [%] | cell viability [2] [%]
17 | Cn1cc(-c2ccc3c(c2)CCN3C(=O)Cc2cccc(C(F)(F)F)c2)c2c(N)ncnc21 | 105 ± 4.7 | 108 ± 18
18 | Cc1cncc2cccc(S(=O)(=O)N3CCCN(C(=O)CN)C[C@@H]3C)c12 [(S)-Glycyl-H-1152 (hydrochloride)] | 110 ± 9.1 | 97.4 ± 11
19 | O=c1cc(-c2ccc(O)cc2)oc2cc(O)cc(O)c12 [Apigenin] | 86.9 ± 19 | 95.3 ± 2.3
20 | Nc1[nH]nc2nnc(-c3c(-c4ccccc4)nn4ccccc34)cc12 | 95.5 ± 1.6 | 109 ± 11
21 | CC(C)=CCC[C@](C)(O[C@@H]1O[C@H](CO[C@@H]2O[C@H](CO)[C@@H](O)[C@H](O)[C@H]2O)[C@@H](O)[C@H](O)[C@H]1O)[C@H]1CC[C@]2(C)[C@@H]1[C@H](O)C[C@@H]1[C@@]3(C)CC[C@H](O[C@@H]4O[C@H](CO)[C@@H](O)[C@H](O)[C@H]4O)C(C)(C)[C@@H]3CC[C@]12C [Gypenoside XVII] | 95.8 ± 9.3 | 102 ± 7
22 | Nc1ncnc2c1ncn2C1OC(COP(=O)(O)O)C(O)C1O (configuration not stated) [Adenosine 5'-monophosphate monohydrate] | 102 ± 34 | 97.2 ± 0.99
23 | Nc1nccc(-c2c(-c3ccc(F)cc3)ncn2C2CCCCC2)n1 | 96.6 ± 18 | 114.4 ± 0.84
24 | O=c1cc(N2CCOCC2)oc2c(-c3cccc4c3sc3ccccc34)cccc12 | 108 ± 5.3 | 108 ± 8.2
25 | COc1cc(C(=O)N2CCC(N3CCN(C)CC3)CC2)ccc1Nc1ncc2c(n1)N(C)c1ccccc1C(=O)N2C | 97.52 ± 0.43 | 104 ± 5.1
26 | CN1CCN(c2ccc(C(=O)Nc3n[nH]c4ccc(Cc5cc(F)cc(F)c5)cc34)c(NC3CCOCC3)c2)CC1 [Entrectinib] | 87.5 ± 7 | 104 ± 24
27 | C=CC(=O)Nc1cccc(Nc2nc(Nc3ccc(OCCOC)cc3)ncc2F)c1 | 103 ± 10 | 110 ± 6.4
28 | O=S(=O)(c1cccc2cnccc12)N1CCCNCC1 [Fasudil] | 109 ± 12 | 104 ± 9.1
29 | O=C1Nc2ccc(CN3C(=O)CSC3=O)cc2/C1=C/c1cc(CN2CCOCC2)c[nH]1 | 92.3 ± 7.1 | 110 ± 8.4
30 | CN(N=O)C(=O)N[C@@H](C=O)[C@@H](O)[C@H](O)[C@H](O)CO [Streptozocin] | 89.4 ± 24 | 108 ± 4.5
31 | Cc1c(NC(=O)OC[C@@H]2COCCN2)cn2ncnc(Nc3ccc4c(cnn4Cc4cccc(F)c4)c3)c12 | 105 ± 8 | 112 ± 11
